Measured values reported in PubChem BioAssay (Tox21).
Values without a mark were called inactive. Inconclusive results are not listed. A call without a number means that no potency is given here. Calls of active or inactive are those of the source. Unless noted, calls follow the shape of the dose curve; as a rule, active = well fitted curve in the direction sought with a large enough effect in the repeat runs; inconclusive = weak or mixed curves; inactive = no such curve, though single readings can be large; an effect the other way counts as inactive or inconclusive.

Assays:
[1] = qHTS assay to identify small molecule agonists of the estrogen receptor alpha (ER-alpha) signaling pathway in the presence of an antagonist - cell viability counter screen (AID 1259386);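 also: series mostly up to about 92 µM; cells exposed to compounds for 22 h at 37 °C before the viability read; nearly all actives have a fitted effect of over 30% in size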
In short: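 VM7Luc4E2 cells (endogenous full-length ER-alpha, 4×ERE-luciferase) were held 5 days in phenol red-free medium with 10% charcoal-stripped FBS, plated, then given 10.0nM ICI-182,780 and compounds at 15 concentrations for 22hr at 37C; viability read by CellTiter-Fluor fluorescence.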

[2] = target: Progesterone receptor (Homo sapiens) (UniProt P06401); test: qHTS assay to identify small molecule agonists of the progesterone receptor (PR) signaling pathway (AID 1346784; calls by dose curve; also: nearly all actives have a fitted effect of over 30% in size)
Sequence of Progesterone receptor (Homo sapiens) (P06401 whole entry, looked up): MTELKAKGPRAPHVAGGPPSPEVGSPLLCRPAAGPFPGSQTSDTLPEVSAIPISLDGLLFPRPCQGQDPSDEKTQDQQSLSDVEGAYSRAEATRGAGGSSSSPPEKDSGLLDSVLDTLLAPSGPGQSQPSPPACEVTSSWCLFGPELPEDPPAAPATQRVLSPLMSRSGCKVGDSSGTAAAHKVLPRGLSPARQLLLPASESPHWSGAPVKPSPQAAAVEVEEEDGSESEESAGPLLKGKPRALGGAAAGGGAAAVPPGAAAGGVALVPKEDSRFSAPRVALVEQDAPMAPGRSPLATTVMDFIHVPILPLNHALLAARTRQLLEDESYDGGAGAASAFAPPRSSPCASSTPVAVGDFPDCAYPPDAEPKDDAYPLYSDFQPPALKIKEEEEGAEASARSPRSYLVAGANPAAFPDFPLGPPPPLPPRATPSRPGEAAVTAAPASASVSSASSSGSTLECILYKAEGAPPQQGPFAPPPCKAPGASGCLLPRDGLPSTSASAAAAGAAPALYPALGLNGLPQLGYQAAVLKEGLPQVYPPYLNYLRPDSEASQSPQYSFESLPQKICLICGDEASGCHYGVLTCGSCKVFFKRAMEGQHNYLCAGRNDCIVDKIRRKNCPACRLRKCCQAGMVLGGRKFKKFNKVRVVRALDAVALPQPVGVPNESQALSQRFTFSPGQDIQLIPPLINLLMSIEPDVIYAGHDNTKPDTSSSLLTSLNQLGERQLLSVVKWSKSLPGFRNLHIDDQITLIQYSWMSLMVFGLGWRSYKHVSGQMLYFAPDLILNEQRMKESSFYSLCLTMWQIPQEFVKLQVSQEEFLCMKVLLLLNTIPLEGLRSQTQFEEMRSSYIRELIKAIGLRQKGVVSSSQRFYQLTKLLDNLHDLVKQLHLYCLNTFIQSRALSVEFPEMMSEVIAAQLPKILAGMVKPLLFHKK
In short: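 Agonist mode, quantitative HTS format in a HEK 293T line expressing a UAS-controlled beta-lactamase reporter; 16 hr compound exposure at 37C in 2% charcoal-stripped FBS, then LiveBLAzer B/G FRET fluorescence.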

[3] = target: Progesterone receptor (Homo sapiens) (UniProt P06401); test: qHTS assay to identify small molecule antagonists of the progesterone receptor (PR) signaling pathway (AID 1346795; active = well fitted inhibition curve with a large enough effect in the signal ratio in the repeat runs, not every such curve was filed as active; the % refers to the signal ratio)
In short: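 HEK293T PR-UAS-bla reporter cells in charcoal-stripped serum (2%) received compound after a 6 hr settling period, followed by R5020 agonist at 1 nM final; 16 hr incubation preceded the FRET substrate step and fluorescence measurement.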

[4] = qHTS assay to identify small molecule antagonists of the progesterone receptor (PR) signaling pathway - cell viability counter screen (AID 1346798); also: nearly all actives have a fitted effect of over 50% in size; also: potency is read from the fitted curve at half-maximal effect; as to activity change, negative = cytotoxicity: series mostly up to about 92 µM
In short: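 Same-well multiplex: after 16 hr at 37C with compound and R5020 stimulation, HEK293T cells carrying a UAS-bla reporter received LiveBLAzer substrate (2 hr RT), then CellTiter-Glo (30 min RT) for luminescent viability.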

[5] = qHTS assay to identify small molecule agonists of the progesterone receptor (PR) signaling pathway - cell viability counter screen (AID 1346799; calls by dose curve; also: nearly all actives have a fitted effect of over 45% in size; also: potency is read from the fitted curve at half-maximal effect)
In short: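 Counter screen for cytotoxicity: compound-treated PR-UAS-bla HEK293T cells (16 hr, 37C, 5% CO2) were assayed with CellTiter-Glo, luminescence measured after 30 min at room temperature.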

[6] = qHTS assay to identify small molecule agonists of the TGF-beta/Smad signaling pathway - cell viability counter screen (AID 1346829); also: top concentration of the series differs between compounds; nearly all actives have a fitted effect of over 45% in size
In short: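 HEK 293T SBE-bla line, 5 hr compound exposure at 37 C, multiplexed CellTiter-Glo viability read by luminescence.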

[7] = qHTS assay to identify small molecule agonists of the TGF-beta/Smad signaling pathway (AID 1346859; active = well fitted activation curve with a large enough effect in the signal ratio in the repeat runs, not every such curve was filed as active; the % refers to the signal ratio; also: series mostly up to about 77 µM)
In short: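 Smad-responsive beta-lactamase reporter cells (HEK 293T) received compounds from DMSO stocks after overnight attachment, were incubated 5 hr, then treated 2 hr with FRET substrate before dual-emission fluorescence measurement (405 nm excitation).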

[8] = target: Thyrotropin-releasing hormone receptor (Homo sapiens) (UniProt P34981); test: qHTS assay to identify small molecule antagonists of the thyrotropin-releasing hormone receptor (TRHR) signaling pathway (AID 1346877; active = well fitted inhibition curve with a large enough effect in the repeat runs, not every such curve was filed as active; also: series mostly up to about 51 µM)
Sequence of Thyrotropin-releasing hormone receptor (Homo sapiens) (P34981 whole entry, looked up): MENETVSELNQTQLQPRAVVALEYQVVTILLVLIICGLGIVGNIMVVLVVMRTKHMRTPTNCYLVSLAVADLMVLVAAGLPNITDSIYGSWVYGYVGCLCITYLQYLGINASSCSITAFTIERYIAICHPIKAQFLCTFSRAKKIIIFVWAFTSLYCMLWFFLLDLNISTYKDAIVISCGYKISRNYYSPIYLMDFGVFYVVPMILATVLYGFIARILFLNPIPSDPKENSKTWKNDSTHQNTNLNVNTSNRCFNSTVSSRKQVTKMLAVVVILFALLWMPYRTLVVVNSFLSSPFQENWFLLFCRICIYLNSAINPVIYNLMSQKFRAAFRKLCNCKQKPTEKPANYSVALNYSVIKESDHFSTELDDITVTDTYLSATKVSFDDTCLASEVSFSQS
In short: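 TRHR-expressing HEK293 cells were seeded, cultured 18 h at 37 °C, then loaded with calcium dye for 2 h. Compounds were pre-incubated 5 min at room temperature before 1 nM TRH (final) was added, and kinetic fluorescence was recorded for 3 min.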

[9] = qHTS assay to identify small molecule antagonists of the TGF-beta/Smad signaling pathway - cell viability counter screen (AID 1346824); also: nearly all actives have a fitted effect of over 50% in size
In short: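 Cytotoxicity counter-screen run in the same wells as the beta-lactamase Smad reporter read: CellTiter-Glo luminescence after 30 min at room temperature. HEK 293T SBE-bla cells had 5 hr compound exposure at 37 C with TGF-beta1 (0.25 ng/mL stock).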

[10] = target: Thyrotropin receptor (Homo sapiens) (UniProt P16473); test: qHTS assay to identify small molecule antagonists of the thyroid stimulating hormone receptor (TSHR) signaling pathway (AID 1259385; calls by dose curve; also: nearly all actives have a fitted effect of over 20% in size; also: potency is read from the fitted curve at half-maximal effect)
Sequence of Thyrotropin receptor (Homo sapiens) (P16473 whole entry, looked up): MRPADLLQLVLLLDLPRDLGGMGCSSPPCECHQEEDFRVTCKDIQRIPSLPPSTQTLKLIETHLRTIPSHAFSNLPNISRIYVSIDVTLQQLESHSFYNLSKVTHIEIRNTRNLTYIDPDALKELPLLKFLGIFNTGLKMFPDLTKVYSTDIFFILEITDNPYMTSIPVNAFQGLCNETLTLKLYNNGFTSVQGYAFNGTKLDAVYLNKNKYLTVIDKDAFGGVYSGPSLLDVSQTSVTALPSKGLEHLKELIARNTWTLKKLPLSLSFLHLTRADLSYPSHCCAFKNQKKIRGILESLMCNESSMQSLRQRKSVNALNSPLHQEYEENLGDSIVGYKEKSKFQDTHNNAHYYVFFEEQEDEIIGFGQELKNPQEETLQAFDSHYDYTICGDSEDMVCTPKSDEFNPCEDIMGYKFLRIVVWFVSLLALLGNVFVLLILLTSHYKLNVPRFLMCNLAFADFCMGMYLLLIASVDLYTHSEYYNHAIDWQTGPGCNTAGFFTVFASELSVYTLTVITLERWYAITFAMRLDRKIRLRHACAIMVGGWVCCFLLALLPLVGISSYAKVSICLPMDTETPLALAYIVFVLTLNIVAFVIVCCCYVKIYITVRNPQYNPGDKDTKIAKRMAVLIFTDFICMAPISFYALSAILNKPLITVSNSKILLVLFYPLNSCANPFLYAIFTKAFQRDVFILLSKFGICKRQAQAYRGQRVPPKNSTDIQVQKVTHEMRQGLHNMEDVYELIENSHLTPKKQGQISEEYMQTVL
In short: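 Antagonist mode: compound-treated TSHR-expressing HEK293 cells were stimulated with 1.5 ng/mL TSH (final) in presence of Ro20-1724 for 30 min at RT. HTRF cAMP detection after 1 h; each compound tested at 15 concentrations, triplicate.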

SMILES: OC1OC[C@@H](O)[C@H](O)[C@H]1O (stereo partly drawn)
- outcome [1]: inactive
- Potency [2]: inactive
- Potency [3]: inactive
- Potency [4]: inactive
- Potency [5]: inactive
- outcome [6]: inactive
- outcome [7]: inactive
- outcome [8]: inactive

SMILES: CCCOc1ccccc1-c1nc2n[nH]nc2c(=O)[nH]1
- outcome [1]: inactive
- Potency [2]: inactive
- Potency [3]: inactive
- Potency [4]: inactive
- Potency [5]: inactive
- outcome [9]: inactive
- outcome [6]: inactive
- outcome [8]: inactive

SMILES: Cc1cc(C)c(NC(=O)CN(CC(=O)O)CC(=O)O)c(C)c1Br
- outcome [1]: inactive
- Potency [2]: inactive
- Potency [3]: inactive
- Potency [4]: inactive
- Potency [5]: inactive
- outcome [9]: inactive
- outcome [7]: inactive

SMILES: CCN1CCN(c2cc3c(cc2F)c(=O)c(C(=O)O)cn3C2CC2)CC1
- Potency [10]: inactive
- Potency [2]: inactive
- Potency [3]: inactive
- Potency [5]: inactive
- outcome [9]: inactive
- outcome [6]: inactive
- outcome [8]: inactive

SMILES: Cc1ccccc1C(=O)O
- outcome [1]: inactive
- Potency [2]: inactive
- Potency [3]: inactive
- Potency [4]: inactive
- Potency [5]: inactive
- outcome [9]: inactive
- outcome [6]: inactive
- outcome [7]: inactive

SMILES: O=c1[nH]c(=O)n([C@H]2O[C@H](CO)[C@@H](O)[C@@H]2O)cc1/C=C\Br
- outcome [1]: inactive
- Potency [2]: inactive
- Potency [3]: inactive
- Potency [4]: inactive
- Potency [5]: inactive
- outcome [9]: inactive
- outcome [6]: inactive
- outcome [7]: inactive
- outcome [8]: inactive

SMILES: Nc1ccc2cc(S(=O)(=O)O)ccc2c1
- outcome [1]: inactive
- Potency [2]: inactive
- Potency [3]: inactive
- Potency [4]: inactive
- Potency [5]: inactive
- outcome [9]: inactive
- outcome [6]: inactive
- outcome [7]: inactive
- outcome [8]: inactive

SMILES: C1COCCO1
- outcome [1]: inactive
- Potency [2]: inactive
- Potency [3]: inactive
- Potency [4]: inactive
- Potency [5]: inactive
- outcome [9]: inactive
- outcome [6]: inactive
- outcome [7]: inactive
- outcome [8]: inactive

SMILES: NC(=O)c1ncn([C@@H]2O[C@H](CO)[C@@H](O)[C@H]2O)c1O
- Potency [10]: inactive
- Potency [2]: inactive
- Potency [3]: inactive
- Potency [4]: inactive
- Potency [5]: inactive
- outcome [7]: inactive
- outcome [8]: inactive

SMILES: CCn1cc(C(=O)O)c(=O)c2cc(F)c(N3CCN(C)CC3)cc21
- activity change, negative = inhibition [10]: 0.775% [at 19 µM]
- activation [2]: -0.0581% [at 19 µM]
- activity change, negative = cytotoxicity [4]: 0.0653% [at 18.9 µM]
- activity change, negative = cytotoxicity [5]: -1.41% [at 19 µM]
- viability change, negative = cytotoxic [9]: 3.51% [at 15.8 µM]
- activity change, negative = cytotoxicity [6]: -2.92% [at 15.8 µM]
- activation [7]: 0.23% [at 15.8 µM]
- activity, negative = inhibition [8]: 2.2% [at 10.5 µM]

SMILES: O=C(O)/C=C/c1ccc(Cn2ccnc2)cc1
- outcome [1]: inactive
- Potency [2]: inactive
- Potency [3]: inactive
- Potency [4]: inactive
- Potency [5]: inactive
- outcome [9]: inactive
- outcome [6]: inactive
- outcome [7]: inactive
- outcome [8]: inactive

SMILES: C=CC(=O)N1CCOCC1
- Potency [10]: inactive
- Potency [2]: inactive
- Potency [3]: inactive
- Potency [5]: inactive
- outcome [9]: inactive
- outcome [6]: inactive
- outcome [7]: inactive
- outcome [8]: inactive

SMILES: CCCCc1ccc(N)cc1
- Potency [10]: inactive
- Potency [2]: inactive
- Potency [3]: inactive
- Potency [5]: inactive
- outcome [6]: inactive
- outcome [7]: inactive

SMILES: CNC(=O)c1c(I)c(NC(=O)CCCCC(=O)Nc2c(I)c(C(=O)O)c(I)c(C(=O)NC)c2I)c(I)c(C(=O)O)c1I
- outcome [1]: inactive
- Potency [2]: inactive
- Potency [3]: inactive
- Potency [4]: inactive
- Potency [5]: inactive
- outcome [9]: inactive
- outcome [6]: inactive
- outcome [7]: inactive
- outcome [8]: inactive

SMILES: C1=C\CC/C=C\CC/C=C\CC/1
- outcome [1]: inactive
- Potency [2]: inactive
- Potency [3]: inactive
- Potency [4]: inactive
- Potency [5]: inactive
- outcome [9]: inactive
- outcome [6]: inactive
- outcome [7]: inactive

SMILES: C#CC(C)(O)CC(C)C (stereo not drawn)
- outcome [1]: inactive
- Potency [2]: inactive
- Potency [3]: inactive
- Potency [4]: inactive
- Potency [5]: inactive
- outcome [9]: inactive
- outcome [6]: inactive
- outcome [7]: inactive
- outcome [8]: inactive

SMILES: N[C@@H](CS)C(=O)O
- Potency [10]: inactive
- Potency [2]: inactive
- Potency [3]: inactive
- Potency [5]: inactive
- outcome [9]: inactive
- outcome [6]: inactive
- outcome [7]: inactive

SMILES: Cc1nccn1CC1CCc2c(c3ccccc3n2C)C1=O (stereo not drawn)
- outcome [1]: inactive
- Potency [2]: inactive
- Potency [3]: inactive
- Potency [4]: inactive
- Potency [5]: inactive
- outcome [9]: inactive
- outcome [6]: inactive
- outcome [7]: inactive
- outcome [8]: inactive

SMILES: C1C2OC2C2C1C1CC2C2OC12 (stereo not drawn)
- outcome [1]: inactive
- Potency [2]: inactive
- Potency [3]: inactive
- Potency [4]: inactive
- Potency [5]: inactive
- outcome [9]: inactive
- outcome [6]: inactive
- outcome [7]: inactive
- outcome [8]: inactive

SMILES: O=C(O)CCNC(=O)c1ccc(N=Nc2ccc(O)c(C(=O)O)c2)cc1
- Potency [10]: inactive
- Potency [2]: inactive
- Potency [3]: inactive
- Potency [4]: inactive
- outcome [9]: inactive
- outcome [6]: inactive
- outcome [7]: inactive
- outcome [8]: inactive

SMILES: CC(C)c1cccc(C(C)C)c1N
- outcome [1]: inactive
- Potency [2]: inactive
- Potency [3]: inactive
- Potency [4]: inactive
- Potency [5]: inactive
- outcome [9]: inactive
- outcome [7]: inactive
- outcome [8]: inactive

SMILES: C1CCCCCCCCCCC1
- activity change, negative = inhibition [10]: -0.259% [at 19 µM]
- activation [2]: -0.689% [at 19 µM]
- activity change, negative = inhibition [3]: 0.992% [at 18.9 µM]
- activity change, negative = cytotoxicity [5]: 1.68% [at 19 µM]
- viability change, negative = cytotoxic [9]: 13% [at 15.8 µM]
- activity change, negative = cytotoxicity [6]: 5.27% [at 15.8 µM]
- activation [7]: 1.5% [at 15.8 µM]
- activity, negative = inhibition [8]: -13.6% [at 10.5 µM]

SMILES: NCCNC(=O)c1ccc(Cl)cn1
- Potency [10]: inactive
- Potency [2]: inactive
- Potency [3]: inactive
- Potency [5]: inactive
- outcome [9]: inactive
- outcome [6]: inactive
- outcome [7]: inactive
- outcome [8]: inactive

SMILES: CC(C)CCOC(=O)CC(C)C
- outcome [1]: inactive
- Potency [2]: inactive
- Potency [3]: inactive
- Potency [4]: inactive
- Potency [5]: inactive
- outcome [9]: inactive
- outcome [6]: inactive
- outcome [7]: inactive
- outcome [8]: inactive

SMILES: c1cc(CN2CCCCC2)cc(OCCCNc2nc3ccccc3s2)c1
- Potency [10]: 29.8 µM (active)
- Potency [2]: inactive
- Potency [4]: inactive
- outcome [6]: inactive
- outcome [7]: inactive

SMILES: COC(=O)CCCC(=O)O
- Potency [10]: inactive
- Potency [4]: inactive
- Potency [5]: inactive
- outcome [9]: inactive
- outcome [6]: inactive
- outcome [7]: inactive

SMILES: O=[N+]([O-])c1ccc(CCO)cc1
- Potency [10]: inactive
- Potency [2]: inactive
- Potency [3]: inactive
- Potency [4]: inactive
- Potency [5]: inactive
- outcome [6]: inactive
- outcome [7]: inactive
- outcome [8]: inactive

SMILES: CCCCCCOC(=O)c1ccccc1O
- Potency [10]: inactive
- Potency [4]: 24.3 µM (active)
- Potency [5]: 30.6 µM (active)
- outcome [9]: inactive
- outcome [6]: inactive
- outcome [7]: inactive
- outcome [8]: inactive

SMILES: C=C[Si](OC)(OC)OC
- outcome [1]: inactive
- Potency [2]: inactive
- Potency [3]: inactive
- Potency [4]: inactive
- Potency [5]: inactive
- outcome [9]: inactive
- outcome [6]: inactive
- outcome [7]: inactive
- outcome [8]: inactive

SMILES: CN1[C@@H]2CC[C@H]1CC(NC(=O)n1c(=O)[nH]c3ccccc31)C2 (stereo partly drawn)
- outcome [1]: inactive
- Potency [2]: inactive
- Potency [3]: inactive
- Potency [4]: inactive
- Potency [5]: inactive
- outcome [9]: inactive
- outcome [6]: inactive
- outcome [7]: inactive
- outcome [8]: inactive

SMILES: CC(C)(O)C(=O)c1ccc(OCCO)cc1
- outcome [1]: inactive
- Potency [2]: inactive
- Potency [3]: inactive
- Potency [4]: inactive
- Potency [5]: inactive
- outcome [9]: inactive
- outcome [6]: inactive
- outcome [7]: inactive
- outcome [8]: inactive
